# Assay results from ChEMBL document CHEMBL3433997, “St. Jude Leishmania screening dataset” (2016).
# How the values were obtained:
# Assay type in all cases: functional
# [1] = biological target: Solute carrier family 2, facilitated glucose transporter member 1 (Homo sapiens) (UniProt P11166); assay: ST_JUDE_LEISH: Cytotoxicity at 2uM final concentration against transgenic Leishmania Mexicana promastigotes LmGLUT1 that are glucose transport deficient and complemented with the human glucose transporter GLUT1. Activity is measured by DNA content using SYBR green in vitro
# Sequence of Solute carrier family 2, facilitated glucose transporter member 1 (Homo sapiens) (P11166 whole entry): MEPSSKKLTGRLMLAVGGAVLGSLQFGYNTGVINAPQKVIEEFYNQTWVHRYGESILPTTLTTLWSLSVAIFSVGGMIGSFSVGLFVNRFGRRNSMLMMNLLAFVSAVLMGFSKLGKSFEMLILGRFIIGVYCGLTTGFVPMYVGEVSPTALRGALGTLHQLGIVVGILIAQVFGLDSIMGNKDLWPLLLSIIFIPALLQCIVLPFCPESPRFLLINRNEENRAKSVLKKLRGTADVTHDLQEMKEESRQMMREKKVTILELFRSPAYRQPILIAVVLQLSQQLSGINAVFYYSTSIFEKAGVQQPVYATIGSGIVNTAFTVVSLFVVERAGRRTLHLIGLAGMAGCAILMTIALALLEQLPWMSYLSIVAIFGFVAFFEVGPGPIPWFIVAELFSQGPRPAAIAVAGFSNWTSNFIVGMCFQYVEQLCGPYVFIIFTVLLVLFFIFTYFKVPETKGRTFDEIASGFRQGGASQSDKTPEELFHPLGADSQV
# [2] = biological target: Hexose transporter 1 (Plasmodium falciparum) (UniProt O97467); assay: ST_JUDE_LEISH: Cytotoxicity at 2uM final concentration against transgenic Leishmania Mexicana promastigotes LmPfHT that are glucose transport deficient and complemented with the Plasmodium falciparum hexose transporter. Activity is measured by DNA content using SYBR green in vitro
# [3] = biological target: Glucose transporter (Leishmania mexicana) (UniProt O61059); assay: ST_JUDE_LEISH: Cytotoxicity at 2uM final concentration against transgenic Leishmania Mexicana promastigotes LmGT2 that are glucose transport deficient and complemented with the L. Mexicana glucose transporter 2. Activity is measured by DNA content using SYBR green in vitro
SMILES,inhibition [1] [%],inhibition [2] [%],inhibition [3] [%]
COc1cc2nc(C)nc(Nc3cccc(Br)c3)c2cc1OC,-0.77,-0.52,-0.03
O=C(Cc1cc(F)cc(F)c1)NC1CCN(c2ccnc3cc(Cl)ccc23)C1 (stereo not drawn),1.93,1.66,2.22
CC(C)(C)c1ccc(OCCCON2C(=N)N=C(N)NC2(C)C)c(C(C)(C)C)c1,1.15,0.14,1.14
CC(Oc1ccc(C(=O)c2ccc(F)cc2)cc1)C(=O)N1CCc2ccccc21 (stereo not drawn),-1.44,-0.96,0.7
O=C(Nc1ccc(N2CCNCC2)cc1)c1ccn2ncc(-c3cccc(Cl)c3)c2n1,84.8,83.9,54.3
CCCNCc1ccc(-c2ccc(CN(C(=O)c3nn(-c4ccccc4)nc3C)C3CC3)cc2)nc1,0.19,0.58,0.38
Cc1cc(C(=O)NC2CCN(Cc3ccccc3)CC2)ccc1-c1nc2cc(Cl)c(Cl)cc2[nH]1,3.63,-0.19,3.05
CCC(CCON1C(N)=NC(N)=NC1(C)C)c1ccc(Cl)c(Cl)c1 (stereo not drawn),3.2,3.06,3.3
O=C(NCCNc1nc(NCCNC(=O)Nc2ccccc2)c2ccc(=O)n(-c3c(F)cccc3F)c2n1)Nc1ccccc1,2.75,1.99,-0.37
O=S(=O)(NCCN1CCCC1)c1ccc(-c2cccc(CNCc3ccccc3)c2)s1,-2.31,-2.12,-2.89
COc1ccc2nccc([C@@H](O)CN3CCC(NCc4cnc5c(c4)NC(=O)CS5)CC3)c2c1,2.7,4.54,1.2
CCCCCOc1c(CCC)cc(Cc2cnc(N)nc2N)cc1CCC,14.7,12.3,4.12
CCc1cc2c(Sc3nnc(N)s3)ncnc2s1,2.44,0.05,-5.69
N#Cc1ccc(N2CCN(Cc3cccc(-c4ccc(-c5nc6cc(C(F)(F)F)ccc6[nH]5)s4)c3)CC2)nc1,0.46,1.1,0.57
O=C(Nc1ccc(C(F)(F)F)cc1)c1cccc(S(=O)(=O)NC2CCN(CC3CCCCC3)C2)c1 (stereo not drawn),2.01,0.63,0.63
COc1cc(NCC2(CNCc3cn(Cc4ccccc4)c4ccccc34)CCCCC2)nc2ccccc12,-0.66,-0.02,-0.38
CN(C)CCCn1cncc1-c1ccc2ncnc(Nc3ccc(OCc4ccccc4)cc3)c2c1,4.09,6.87,7.01
COc1cc2cc(-c3nc4ccccc4[nH]3)c(N)nc2cc1OC,84,91.3,67.3
CCCCNc1cc(NCCCC)c2c(n1)[nH]c1ccccc12,18.4,16.6,4.43
c1ccc(COc2ccc(Nc3ncnc4cnc(-c5ccc(CN6CCCCC6)o5)cc34)cc2)cc1,1.44,1.73,2.99
O=C(Nc1cc(C(F)(F)F)cc(C(F)(F)F)c1)N1CCC(CCN2CCC(c3c[nH]c4ccccc34)CC2)CC1,5.87,4.12,4.71

SMILES,inhibition [1] [%],inhibition [2] [%],inhibition [3] [%]
COc1cc(C(F)(F)F)cc2[nH]c(CNCCCNc3nc4ccccc4[nH]3)cc12,4.4,6.5,5.01
C=C(C)Cn1cc(C2CCN(CCN3CCC(CNC(=O)c4ccc(-c5ccc(C#N)cc5)cc4)CC3)CC2)c2ccccc21,7.94,4.28,5.17
CC1(C)N=C(N)N=C(N)N1c1cccc(C(F)(F)F)c1,-1.8,-0.92,-3.44
Nc1cc(C(F)(F)F)ccc1Cl,-1.56,-2.13,-2.26
Cc1cc(NC(=O)c2ccco2)ccc1OC1CCN(Cc2ccc(C#N)cc2)CC1,1.63,1.09,1.11
O=C(Nc1ccc(C(F)(F)F)cc1)c1ccc(S(=O)(=O)NCC2CCCN(CC3CCCCC3)C2)cc1 (stereo not drawn),2.94,2.24,1.65
O=C(Nc1ccnc2ccccc12)NC1CCN(CCc2ccccc2)CC1,12.1,10.9,7.91
CCn1c(Sc2ccc([N+](=O)[O-])c(C#N)c2)nnc1-c1ccc(Cl)cc1,9.05,7.38,12.8
CC(C)CNC(=O)CN1C(=O)C(c2ccccc2)(c2ccccc2)N=C1N,4.76,4.66,2.29
Cn1cncc1-c1ccc2c(-c3ccsc3)cnc(N)c2c1,5.58,6.85,6.81
C=CC[C@H](NC(=O)c1ccc(NS(=O)(=O)c2ccc3nc(N)[nH]c(=O)c3c2)cc1)C(=O)OCCCC,0.58,0.62,1.67
Cc1cccc2nc(-c3ccc(-c4ccc(CN5CCN(c6ccncc6)CC5)cc4)s3)[nH]c12,2.98,2.29,1.09
CCOC(=O)C(NC(=O)Cc1ccccc1)C(C)C (stereo not drawn),-2.58,-2.35,-3.14
NC1CCN(CCNCc2cccc(-c3ccc(-c4nc5cc(C(F)(F)F)ccc5[nH]4)cc3)c2)C1 (stereo not drawn),2.65,1.4,2.67
O=S(=O)(NCCN1CCCC1)c1cccc(-c2cccc(CNCc3ccsc3)c2)c1,-0.74,-0.16,1.71
N=c1n(CCN2CCCCC2)c2ccccc2n1CC(O)c1cccc(Br)c1 (stereo not drawn),3.65,4.03,3.65
Cn1cc(-c2ccnc3[nH]c(-c4cccc(CNC5CCC(O)CC5)c4)cc23)cn1 (stereo not drawn),0.39,1.89,3.37
CNCC(C)(C)c1nc(-c2ccc(Cl)c(O)c2)c(-c2ccncc2)[nH]1,-1.98,-1.37,-3.28
O=c1[nH]ccc2nc(N[C@@H]3CCNC3)nc(Nc3cc(Cl)cc(Cl)c3)c12,7.56,8.18,9.4
COc1ccc(-c2cc(C(=O)N3CCc4ccccc43)c3ccccc3n2)cc1OC,-0.76,1.24,-0.93
